Out of some 310,000 compounds screened, about 14,000 (4.5%) showed an effect of 50% or more. The effect is printed as a negative number. The entries come from a sample that favours strong results as a whole.
Each compound was assayed against human ether-à-go-go-related gene (hERG) potassium channel (human, UniProt Q12809) (assay: primary screen, population patch clamp on CHO cells stably expressing hERG; higher = less effect of the substance).
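Also: peak tail current of the secondary pulse compared with the same well before compound.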

Sequence of human ether-à-go-go-related gene (hERG) potassium channel (Q12809 whole entry, looked up): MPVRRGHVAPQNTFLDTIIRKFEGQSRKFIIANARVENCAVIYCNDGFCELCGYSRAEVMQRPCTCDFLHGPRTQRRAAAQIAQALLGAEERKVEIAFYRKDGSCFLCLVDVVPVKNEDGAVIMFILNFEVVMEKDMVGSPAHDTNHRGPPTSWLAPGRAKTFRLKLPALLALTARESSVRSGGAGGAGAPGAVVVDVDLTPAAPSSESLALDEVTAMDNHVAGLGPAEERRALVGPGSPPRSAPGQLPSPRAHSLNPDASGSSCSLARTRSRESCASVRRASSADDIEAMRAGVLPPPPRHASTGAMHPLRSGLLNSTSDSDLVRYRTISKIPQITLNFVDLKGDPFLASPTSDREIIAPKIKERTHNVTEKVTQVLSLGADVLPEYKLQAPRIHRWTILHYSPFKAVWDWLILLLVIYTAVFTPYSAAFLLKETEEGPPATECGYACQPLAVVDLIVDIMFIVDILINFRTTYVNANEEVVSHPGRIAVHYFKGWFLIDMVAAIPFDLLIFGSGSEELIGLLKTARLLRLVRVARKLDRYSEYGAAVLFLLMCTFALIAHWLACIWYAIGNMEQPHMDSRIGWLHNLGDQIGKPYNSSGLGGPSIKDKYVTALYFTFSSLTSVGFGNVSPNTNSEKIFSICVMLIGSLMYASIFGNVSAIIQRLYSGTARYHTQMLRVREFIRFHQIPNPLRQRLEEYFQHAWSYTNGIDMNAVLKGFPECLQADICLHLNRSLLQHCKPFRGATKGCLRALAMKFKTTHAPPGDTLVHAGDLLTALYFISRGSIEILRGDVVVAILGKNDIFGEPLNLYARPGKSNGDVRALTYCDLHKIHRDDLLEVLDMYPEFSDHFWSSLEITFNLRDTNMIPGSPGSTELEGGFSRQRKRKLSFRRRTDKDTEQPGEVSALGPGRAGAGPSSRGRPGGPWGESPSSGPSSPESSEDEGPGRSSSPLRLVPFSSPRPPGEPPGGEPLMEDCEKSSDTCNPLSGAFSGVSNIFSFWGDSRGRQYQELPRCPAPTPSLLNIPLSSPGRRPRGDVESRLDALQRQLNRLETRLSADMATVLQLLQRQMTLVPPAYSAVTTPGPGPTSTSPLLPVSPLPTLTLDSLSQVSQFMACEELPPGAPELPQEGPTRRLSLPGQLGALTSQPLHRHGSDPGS

| Structure (SMILES) | hERG current change (%, negative = inhibition) at 10uM [%] |
| --- | --- |
| Cc1cccn2c(=O)c3cc(C(=O)NCC4CCCO4)c(=N)n(CCc4ccccc4)c3nc12 (stereo not shown) | -76.7 |
| Cc1ncc(CN2CCCC(C(=O)c3sccc3C)C2)s1 (stereo not shown) | 24.7 |
| CCN1C(=O)C(CC(=O)Nc2ccc(OC)cc2)N(Cc2cccnc2)C1=S (stereo not shown) | -2.39 |
| C/C(CC(=O)NCc1ccc(Cl)cc1)=N\NC(=O)COc1ccc(C)cc1Br | -33.1 |
| COC(=O)/C(=C\c1cc(OC)c(OC)c(OC)c1)c1nc2ccccc2[nH]1.Cl | 19 |
| CCc1ccc(C(=O)NNC(=O)c2ccc3c(=O)n4c(nc3c2)CCC4)cc1 | 5.5 |
| COCC(=O)N1CCC(Oc2ccc(C(=O)N3CCCCCCC3)cc2)CC1 | 22.7 |
| CN(C)S(=O)(=O)c1ccc(N2CCCC2)c(C(=O)NNC(=O)COc2ccccc2Cl)c1 | -30.3 |
| CS(=O)(=O)c1ccc(-c2nnc(NC(=O)c3cccc(N4C(=O)CCC4=O)c3)o2)cc1 | 6.65 |
| CCN(C(=O)c1cc2c(=O)n3ccccc3nc2n1CCCOC)C1CCCCC1 | -2.32 |
| COc1ccc(C(=O)NNC(=O)CCn2nnc(-c3ccc(Cl)cc3)n2)cc1OC | 19 |
| COc1ccc(OC)c(CN2CCN(Cc3cc(OC)c(OC)c(OC)c3)CC2)c1 | 9.45 |
| Cc1ccc(C)c(N2N=C(C(=O)Nc3ccccc3N3CCCC3)CCC2=O)c1 | 3.97 |
| N/C(=N\OC(=O)c1cccnc1)c1ccc(Cl)cc1Cl | 12.7 |
| COc1ccc(Cl)cc1C(=O)Nc1ccccc1N1CCN(C(=O)C(C)C)CC1 | -74 |
| CC1(c2ccc(OC(F)F)cc2)NC(=O)N(CC(=O)Nc2ccc(S(N)(=O)=O)cc2)C1=O (stereo not shown) | 1.64 |
| CC1CCCC(C)N1C(=O)COC(=O)c1nn(C)c(=O)c2ccccc12 (stereo not shown) | 1.93 |
| Cc1ccc(C(=O)N2CCN(Cc3ccc4c(c3)OCO4)CC2)cc1C | -14.4 |
| COc1ccc(CCNC(=O)C(C)OC(=O)c2nsc(Cl)c2Cl)cc1OC (stereo not shown) | 12.4 |
| CCN1C(=O)c2ccccc2Sc2ccc(C(=O)NCCN3CCOCC3)cc21 | -5.49 |
| COc1ccccc1CC(=O)NCCc1c[nH]c2ccccc12 | 5.81 |
| CCOc1ccc(N2CC(C(=O)N3CCN(c4ccccn4)CC3)CC2=O)cc1 (stereo not shown) | -59 |
| C#CCNC(=O)C1=C[C@@H](c2ccccc2)C[C@@H](OCCCCO)O1 | -13.4 |
| C/C(=N/NC(N)=S)c1ccc(Br)s1 | 16.8 |
| Cc1cccc(NC(=O)c2cc3ccccc3o2)c1 | -19.8 |
| COc1ccc(CC(=O)NCC2CCCN(Cc3cccc(SC)c3)C2)cc1 (stereo not shown) | -34.6 |

| Structure (SMILES) | hERG current change (%, negative = inhibition) at 10uM [%] |
| --- | --- |
| CCn1cc(C2C(C(=O)Nc3cc(C)ccn3)=C(C)NC3=C2C(=O)CC(C)(C)C3)c(C)n1 (stereo not shown) | 11.3 |
| CSc1ncc(Cl)c(C(=O)Nc2ccccc2C)n1 | 6.48 |
| CCOC(=O)c1ccc(N=Nc2c(C)c(C#N)c(O)[nH]c2=O)cc1 | 1.91 |
| CCOC(=O)c1cnc2ccc(OCC)cc2c1NCCCN1CCOCC1.Cl | -75.6 |
| COc1ccc(CN2CCN(CCSc3ccc(C)cc3)CC2)c(OC)c1OC.O=C(O)C(=O)O | -58.5 |
| COc1ccc(-c2cc(C(=O)NCc3ccco3)c3ccccc3n2)cc1 | -5.84 |
| CC(Oc1ccc(Cl)cc1)C(=O)N(C)CC(=O)Nc1ccc(N2CCOCC2)cc1 (stereo not shown) | 5.8 |
| CC(CCc1ccccc1)N(C)CC(O)c1cccc([N+](=O)[O-])c1.Cl (stereo not shown) | -68.6 |
| O=C(NC(=O)c1ccccc1)NC1(C(F)(F)F)OCCO1 | 2.65 |
| COc1cccc(-c2nn(-c3ccccc3)cc2CNC(C)Cn2cncn2)c1 (stereo not shown) | -42.5 |
| CCOc1ccc(S(=O)(=O)N(CC)CC(=O)NCc2cccnc2)cc1 | -38 |
| O=C(c1ccncc1)N1c2ccccc2Sc2ccccc21 | 18.2 |
| Cc1ccc(C(=O)N/C(=C\c2ccc(-c3cc(Cl)ccc3Cl)o2)C(=O)NCc2cccnc2)cc1 | 2.81 |
| O=C(CSc1nnc(COc2cccc3ccccc23)o1)N1c2ccccc2CCc2ccccc21 | 7.68 |
| Cc1ccc(NC(=S)N(CCCN(C)C)Cc2cc3cc4c(cc3[nH]c2=O)OCO4)cc1 | -41.7 |
| COc1ccc(CN2CCC(CO)(Cc3ccccc3)CC2)cc1Cn1cccn1 | -76.5 |
| CC(=O)Nc1ccc(NC(=O)COc2ncnc3ccccc23)cc1 | -7.63 |
| O=C(CN1CCN(c2ccc(F)cc2)CC1)N(C1CCCC1)C1CCS(=O)(=O)C1 (stereo not shown) | -40.4 |
| COc1cccc(CN(CC(=O)NCC2CCCO2)C(=O)CCC(=O)Nc2cc(C)on2)c1 (stereo not shown) | -0.822 |
| CC1CCN(Cc2ccc(NC(=O)C3CCN(c4nnc(-n5cccc5)s4)CC3)cc2)CC1 | 1.05 |
| CC(OCCN1CCCC1)(c1ccc(F)cc1)c1ccc(F)cc1.Cl | -63.1 |
| O=C(c1ccc(Cl)c(S(=O)(=O)N2CCCCCC2)c1)N1CCN(c2ccccn2)CC1 | -63.6 |
| Cc1cc(C)cc(-n2ncc3c2CCCC3NC(=O)c2csnn2)c1 (stereo not shown) | -110 |
| CCn1c(O)c(C=Nc2ccccc2)sc1=O | 13.9 |
| CCc1ccc(CN(C)C(=O)c2cc(S(=O)(=O)N3CCN(CC)CC3)ccc2Cl)cc1 | -25.3 |
| CCC(C)(C)n1nnnc1C(c1ccc2ncccc2c1)N1CCCCCC1 (stereo not shown) | 6.75 |

— article PMC4336329 (PLoS ONE, 2015)
